Compound activity (PubChem)
HepG2 tox: kills HepG2 cells in TGF-b inhibitor counter-screen; AID 588856; HepG2 CAGA-GFP viability, ATP luminescence, 18 h; Potency, µM (titrated, usually from 46.1 µM), most hits filed as cytotoxic; 410,000 tested, 0.76% active
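HepG2 CAGA-GFP cells (1000/well, DMEM with 1% FBS) received compound, then TGF-beta at 500 pg/mL final, and were incubated 18 hours at 37 degrees C. Viability was read by CellTiter-Glo luminescence. Media-only wells were set as complete cell-killing and DMSO as no toxicity.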
TGFb inhibitor: TGF-b pathway inhibition; HepG2 CAGA-GFP TGF-b/SMAD3 reporter, GFP fluorescence, 18 h; TGF-beta stimulated, 500 pg/mL final; Potency, µM (titrated, usually from 46.1 µM), actives largely listed as inhibitors; AID 588855; 410,000 tested, 1.2% active; also: nearly all actives have a fitted effect of over 65% in size
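Using HEPG2 CAGA-GFP reporter cells at 1000 cells/well, we pinned test compounds, stimulated with recombinant TGF-beta (500 pg/mL final) and measured total well GFP after 18 h.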
TDP1 cell CPT: DT40-hTDP1 cell growth loss with CPT; chicken DT40 Tdp1-/-;hTDP1 cells + 20 nM CPT, ATP luminescence, 48 h; Potency, µM (top dose mostly 46.2 µM), most hits filed as inhibitors; 420,000 tested, 12% active; also: nearly all actives have a fitted effect of over 55% in size
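Chicken DT40 Tdp1-/- cells complemented with human TDP1, 400 cells/well, exposed to compounds plus 20 nM camptothecin for at least 48 h at 37 C; viability read as ATP content by CellTiter-Glo luminescence.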
DT40 TDP1 no CPT: qHTS for Inhibitors of human tyrosyl-DNA phosphodiesterase 1 (TDP1): qHTS in cells in absence of CPT; DT40 Tdp1-/- hTDP1 cells, no CPT, ATP luminescence, 48 h; Potency, µM (doses to about 46.2 µM), hits mostly inhibitors; 420,000 tested, 15% active; also: nearly all actives have a fitted effect of over 55% in size
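Chicken DT40 Tdp1-/- cells stably complemented with human TDP1 were seeded at 400 cells/well with DMSO in place of 20 nM camptothecin. After compound pinning, cells grew at least 48 hr at 37 °C; viability read by CellTiter-Glo luminescence.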
HT1080NT lethal: kills 2HG-producing HT-1080-NT fibrosarcoma cells. Potency, µM (highest dose often 46.1 µM), usual class: cytotoxic. 360,000 tested, 1.6% active. HT-1080-NT fibrosarcoma viability, CellTiter-Glo ATP luminescence, 48 h;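 also: NT is the 2HG producing partner of a matched IDH1 knockdown line; nearly all actives have a fitted effect of over 55% in size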
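A 48-hour cytotoxicity screen used HT-1080-NT cells plated 2 hours before compound delivery. ATP-based CellTiter-Glo luminescence measured viability, normalized to DMSO and no-cell controls.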
HT1080 IDH1KD tx: toxicity to HT-1080 IDH1 knockdown cells (counter line); 360,000 tested, 2% active; Potency, µM (top dose mostly 46.1 µM), hits mostly cytotoxic; HT-1080 IDH1 knockdown viability, ATP luminescence, 48 h; AID 686971
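Knockdown cells (IDH1KD HT-1080) received compounds 2 h after plating at 750 cells/well and were kept 48 h at 37 °C in 5% FBS RPMI. A CellTiter-Glo luminescence read gave % activity for curve fitting.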
Of the large screens only hits and unclear results are named; the others gave an inactive call. Shown are actives, neighbours in structure and some others; about 17% of the full set was active somewhere. Calls follow the shape of the dose curve; as a rule, active = well fitted curve in the direction sought with a large enough effect; inconclusive = small, poorly fitted or top-dose-only effect, or another doubt; inactive = no such curve, though single readings can be large; an effect the other way counts as inactive or inconclusive.

O=C(CCn1c(=O)c2cccn2c2ccc(F)cc21)NCCc1ccccc1	TGFb inhibitor inconclusive, TDP1 cell CPT 21µM, DT40 TDP1 no CPT 18µM
O=C(CCc1nc2ccccc2c(=O)[nH]1)N1CCN(c2ccc(F)cc2)CC1	TDP1 cell CPT inconclusive
NCCC1CN(C(=O)OCc2ccccc2)c2ccccc21 (stereo not drawn)	TDP1 cell CPT 5.8µM, DT40 TDP1 no CPT 5.17µM, HT1080 IDH1KD tx inconclusive
O=C(NCc1cccc(F)c1)c1ccc2nc(N3CCOCC3)sc2c1	TGFb inhibitor inconclusive
NC(=O)c1ccccc1NC(=O)Cn1nc(Cc2cccnc2)c2ccccc2c1=O	TGFb inhibitor inconclusive, DT40 TDP1 no CPT inconclusive (no result: HT1080NT lethal, HT1080 IDH1KD tx)
COc1ccc(CNC(=O)COC(=O)c2ccccc2C(=O)c2ccccc2)cc1	TDP1 cell CPT inconclusive, DT40 TDP1 no CPT 8.2µM
Cc1c(N2CCCCC2)[nH]c2ccccc12	TDP1 cell CPT inconclusive, DT40 TDP1 no CPT 10µM
CCCc1nc2c3ccccc3ccn2c1CC1CCCCC1	TGFb inhibitor inconclusive, TDP1 cell CPT inconclusive, DT40 TDP1 no CPT inconclusive, HT1080NT lethal inconclusive, HT1080 IDH1KD tx inconclusive
CCC(CC)C(=O)c1c[nH]c(C(=O)N2CCN(c3ccccc3F)CC2)c1	none
O=[N+]([O-])c1nn(-c2ccc3c(c2)OCCO3)n(O)c1=NC1CCCCCC1	TDP1 cell CPT inconclusive, HT1080 IDH1KD tx inconclusive
CCC(c1nnnn1Cc1ccccc1)N1CCN(C/C=C/c2ccccc2)CC1 (stereo not drawn)	TGFb inhibitor inconclusive, TDP1 cell CPT inconclusive, DT40 TDP1 no CPT 15µM, HT1080 IDH1KD tx inconclusive
COc1ccc(S(=O)(=O)N2CCN(c3nn(C)c(=O)n(C)c3=O)CC2)cc1	TDP1 cell CPT inconclusive, DT40 TDP1 no CPT 16µM
CC(C)(O)C#Cc1ccc(CN2CCc3nnc(CCNC(=O)c4ccco4)n3CC2)cc1	none (no result: HepG2 tox, TGFb inhibitor, HT1080NT lethal, HT1080 IDH1KD tx)
CC1(C)CC(=O)C2=C(C1)Oc1ncn(Cc3ccco3)c(=N)c1C2c1ccccc1 (stereo not drawn)	none
CC(C)(C)c1ccc(OCC(=O)N(c2ccccn2)C2CCCCC2)cc1	TDP1 cell CPT inconclusive, DT40 TDP1 no CPT 15µM
COc1ccc(-n2nc([N+](=O)[O-])c(=NCc3ccc4c(c3)OCO4)n2O)cc1	TGFb inhibitor inconclusive, TDP1 cell CPT inconclusive, DT40 TDP1 no CPT 18µM
CCC(C)Sc1cc(-c2nc3cc(C)ccn3c2NC2CCCCC2)ccc1OC (stereo not drawn)	TGFb inhibitor inconclusive, TDP1 cell CPT 21µM, DT40 TDP1 no CPT 21µM, HT1080NT lethal 21µM, HT1080 IDH1KD tx inconclusive
Cc1ccnc(NS(=O)(=O)c2ccc(NC(=O)c3nc(SC(C)C)ncc3Cl)cc2)n1	DT40 TDP1 no CPT inconclusive (no result: HT1080NT lethal, HT1080 IDH1KD tx)
COc1cc(C(=O)OCCN2CCOCC2)cc(OC)c1OC	none
COCCCNC(=O)CC1C[C@H](C(=O)N2CCCCC2)[C@@]2(C)c3[nH]c4ccc(OC)cc4c3CCN2C1=O (stereo partly drawn)	none
Cc1ccc(Cn2c(C(=O)O)c(CNCc3cccs3)c3ccc(C)cc32)cc1	TGFb inhibitor inconclusive, TDP1 cell CPT 15µM, DT40 TDP1 no CPT inconclusive (no result: HT1080NT lethal, HT1080 IDH1KD tx)
CCCCN(CCCC)S(=O)(=O)c1ccc(C(=O)Nc2nnc(COC)o2)cc1	TGFb inhibitor inconclusive, TDP1 cell CPT 18.4µM, DT40 TDP1 no CPT 16.4µM, HT1080NT lethal inconclusive, HT1080 IDH1KD tx 11.6µM
CCN(C(=O)C(C)Sc1nnc(-c2ccncc2)n1C)C1CCCCC1 (stereo not drawn)	none
Cc1ccccc1C(=O)NNS(=O)(=O)c1cccc([N+](=O)[O-])c1	none
c1ccc(-c2nc(-c3ccco3)n3ccccc23)cc1	TDP1 cell CPT 10µM, DT40 TDP1 no CPT inconclusive
COc1cc(OC)c(NS(=O)(=O)c2c(C(=O)N3CCC(C)CC3)c(C)n(C)c2C)cc1Cl	none (no result: HT1080NT lethal, HT1080 IDH1KD tx)
Cc1ccc(-c2csc3ncnc(Oc4cccc5ccc(C)nc45)c23)cc1	TDP1 cell CPT inconclusive, DT40 TDP1 no CPT 21µM
C/C(=N\NC(=O)C(C)Sc1ccccc1)c1ccc([N+](=O)[O-])cc1 (stereo not drawn)	TDP1 cell CPT inconclusive, DT40 TDP1 no CPT 4.1µM
